Assay outcomes from PubChem BioAssay.
ALDH1A1 block: blocks purified human ALDH1A1 activity; P00352; Purified ALDH1A1, NADH fluorescence, propionaldehyde substrate; Potency, µM (doses to about 75.3 µM), for inactives: top-dose activity, negative = inhibition, actives largely listed as inhibitors; 220,000 tested, 7.3% active;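 also: potency is read from the fitted curve at half-maximal effect; plate controls were no enzyme wells and a reference inhibitor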
Target sequence (P00352 whole entry, looked up): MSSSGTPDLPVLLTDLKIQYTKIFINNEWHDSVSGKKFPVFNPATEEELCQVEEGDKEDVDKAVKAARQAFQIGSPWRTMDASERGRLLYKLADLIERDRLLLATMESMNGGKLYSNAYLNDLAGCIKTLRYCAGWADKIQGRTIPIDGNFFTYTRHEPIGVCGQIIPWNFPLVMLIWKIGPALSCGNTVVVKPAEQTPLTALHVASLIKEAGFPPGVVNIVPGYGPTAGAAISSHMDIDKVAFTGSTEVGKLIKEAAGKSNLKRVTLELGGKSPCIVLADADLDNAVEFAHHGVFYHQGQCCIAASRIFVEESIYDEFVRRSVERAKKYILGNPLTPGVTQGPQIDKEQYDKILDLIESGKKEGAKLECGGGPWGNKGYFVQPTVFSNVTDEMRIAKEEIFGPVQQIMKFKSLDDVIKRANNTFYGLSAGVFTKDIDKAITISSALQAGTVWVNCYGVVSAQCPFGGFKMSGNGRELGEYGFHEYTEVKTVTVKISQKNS
HPGD inh: inhibitors of human 15-hydroxyprostaglandin dehydrogenase (HPGD); purified HPGD, NADH fluorescence kinetic, PGE2 substrate; Potency, µM, without a hit: top-dose activity change, negative = inhibition, most hits filed as inhibitors; 150,000 tested, 4.3% active; also: potency is read from the fitted curve at half-maximal effect
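NADH formation kinetics: reaction with 30 uM PGE2 and 1 mM NAD+ (final), 20 nM enzyme, Tris-HCl pH 8 with Tween 20, after 15 min compound preincubation at room temperature. Fluorescence change, last versus first of five reads.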
PNC assembly inh: inhibitors of perinucleolar compartment assembly; 140,000 tested, 3.1% active; PC3M PTB-GFP, PNC prevalence imaging, 16 h; active compounds read low; activity change (PNC), negative = inhibition, % at 10 µM;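 active = readout at or below -70, meaning at least 70% loss of cells showing the perinucleolar compartment, a nuclear body marking cancer cells; inconclusive = readout between -30 and a set limit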;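 also: plate controls were DMSO wells for no effect and camptothecin positive control wells for full effect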
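PC3M cells stably expressing PTB-GFP, 750–1000 cells/well, treated 16 h at 37 °C with compound (23 nl of library stock), in duplicate. After paraformaldehyde fixation and Hoechst stain, imaged at 20x; PNC prevalence scored by image analysis.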
Luc counter: Kinase-Glo luciferase inhibition (counter-screen); Q27757; Kinase-Glo luciferase, ATP luminescence, 8 min; Potency, µM (titrated, usually from 38.3 µM), inactives show top-dose activity change, negative = inhibition, usual class: inhibitors; 200,000 tested, 0.28% active; AID 1379; active = well fitted inhibition curve with a large enough effect; inconclusive = small, poorly fitted or top-dose-only effect; also: potency is read from the fitted curve at half-maximal effect; nearly all actives have a fitted effect of over 60% in size
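Inhibition of Kinase-Glo luciferase light generation was assessed at 10 uM ATP in pH 7.2 imidazole buffer, with luminescence measured after eight minutes at ambient temperature.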
IMPase cell inh: cell-permeable inhibitors of inositol monophosphatase (IMPase) | 120,000 tested, under 10 active | P97697 | CHO-M1 cells, IP1 accumulation, HTRF TR-FRET ratio | inhibition (IP1 accumulation), % at 46.1 µM; active = well fitted curve in the direction sought with a large enough effect in the signal ratio, not every such curve was filed as active; inconclusive = small, poorly fitted or top-dose-only effect, or a change in a side signal; inactive = no such curve, though single readings can be large or run the other way; the % refers to the signal ratio;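 also: cells stimulated with carbachol in lithium chloride buffer; plate controls were DMSO basal wells for no effect and reference inhibitor wells for full effect; higher means more IMPase inhibition seen as more IP1 and lower FRET ratio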
Target sequence (P97697 whole entry, looked up): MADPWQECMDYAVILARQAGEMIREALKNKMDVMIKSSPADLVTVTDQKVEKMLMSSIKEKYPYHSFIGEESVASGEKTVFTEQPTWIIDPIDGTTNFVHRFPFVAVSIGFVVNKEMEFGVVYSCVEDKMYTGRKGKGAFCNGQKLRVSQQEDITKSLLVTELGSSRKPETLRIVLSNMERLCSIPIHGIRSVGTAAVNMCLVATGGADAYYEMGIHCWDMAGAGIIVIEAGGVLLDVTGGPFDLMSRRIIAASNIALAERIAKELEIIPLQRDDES
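The IP-One HTRF competitive assay in carbachol-stimulated CHO-M1 cells quantifies cellular IP1. Compounds spanned up to 46 uM final, and activity is expressed as AC50 from concentration-response fits of the ratio and donor data.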
LMNA splice mod: changes lamin A minigene splicing in HeLa cells; Potency, µM (doses to about 46.1 µM), without a hit: at the highest dose ratio change, negative = inhibition, usual class: inhibitors; HeLa LMNA splicing GFP/RFP minigene ratio, 48 h; 200,000 tested, 0.01% active; active = well fitted inhibition curve with a large enough effect in the signal ratio, with a control signal flat, not every such curve was filed as active; inconclusive = small, poorly fitted or top-dose-only effect, or effect the other way, or a change in a side signal; the % refers to the signal ratio; also: potency is read from the fitted curve at half-maximal effect
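S3 HeLa stable clones carrying a lamin A-EGFP splicing minigene plus DsRed2 were seeded at 600 cells/well in Opti-MEM with 2% FBS, pin-dosed and incubated 48 h at 37°C. Acumen cytometry (488 nm) gave the GFP/RFP total-intensity ratio.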
* marks the source's active call; other numbers are inactive results; u = inconclusive; x = not tested or not shown; [ ] = another dose, or the depositor's remark. Most compounds without a hit are left out; they make up all but 10% or so of the library. Unless noted, calls follow the shape of the dose curve; as a rule, active = well fitted inhibition curve with a large enough effect (not every such curve was filed as active); inconclusive = small, poorly fitted or top-dose-only effect, or another doubt; inactive = no such curve, though single readings can be large or run the other way. Unless noted, % is scaled to controls: 0 for no effect and ±100 for the full control effect.

SMILES | ALDH1A1 block | HPGD inh | PNC assembly inh | Luc counter | IMPase cell inh | LMNA splice mod
O=c1[nH]c2cc3c(cc2cc1CN(Cc1nnnn1CC1CCCO1)C1CCCCC1)OCO3 (centres undefined) | u | -20% | -8 | -2% | -7 | -3%
[O-]/C(=C(\C(=S)Nc1cccc2ccccc12)[n+]1ccccc1)c1cccs1 | u | x | x | 2% | x | 9%[46 µM]
Clc1cccc(CN2CCC(Cc3ccccc3)CC2)c1 | 20µM* | x | -11 | x | 3 | u
N#Cc1cccc(-c2nc3cnc(Oc4cccc(Cl)c4)nc3n(C3CC3)c2=O)c1 | 25µM* | x | x | x | x | u
Cc1cc(C)c2c(-n3cccc3)c(C(=O)NNS(=O)(=O)c3ccc(Br)cc3)sc2n1 | 0.089µM* | -4% | 35 | 1% | -7 | -3%
S=c1[nH]nc(COc2ccc(Cl)cc2)o1 | 3.5µM* | u | 5 | 2% | 2 | 17%
COCCNC(=O)C1(C)Oc2ccccc2NC1=O (centres undefined) | 7% | 0% | -7 | 14% | 1 | 0%
O=[N+]([O-])c1ccccc1/C=C/C=N/n1c(-c2ccc(Cl)cc2)n[nH]c1=S | u | 3.2µM* | 16 | -3% | 0 | 8%
CCOc1ccc(N(CC(=O)Nc2ccc(OC)cc2)S(=O)(=O)c2ccc(Cl)cc2)cc1 | x | x | x | x | x | 0%[46 µM]
O=C(Nc1ccccn1)c1onc2c1CCCC2 | -12% | -1% | u | 13µM* | x | -8%
CS(=O)(=O)c1ccc(N2CCOCC2)c(S(C)(=O)=O)c1 | 6% | -12% | -107* | 1% | 15 | 2%
Cc1[nH]n(-c2ncc(-c3ccc(Cl)cc3)s2)c(=O)c1C(c1ccc(Cl)cc1)C(C#N)C#N (centres undefined) | u | 10µM* | -26 | -1% | 5 | u
O=C(c1ccccc1)N1CCN(c2ccc([N+](=O)[O-])c(NCc3cccnc3)c2)CC1 | 11µM* | -10% | -26 | 4% | 3 | 0%
COc1ccccc1N1CCN(C(=O)c2ccccc2Oc2ccccc2)CC1 | 0.56µM* | -18% | u | 2% | 9 | -3%
COc1ccc(Cn2c(SCC(=O)NCc3ccco3)nc3ccsc3c2=O)cc1 | -2% | -6% | 5 | 6% | 2 | -6%
O=[N+]([O-])c1ccc(Oc2cccnc2)nc1 | 7% | x | x | x | x | x
CCC(CO)NCc1ccc(Br)cc1 (centres undefined) | -9% | x | x | 2% | x | x
COc1ccc(C(C)=O)cc1COC(=O)Cc1n[nH]c(=O)c2ccccc12 | u | 22µM* | -9 | 10% | -3 | 10%
CCOc1ccccc1N(C)C(=O)c1sc2nc3n(c(=O)c2c1C)CCCC3 | x | x | x | x | x | -12%[46 µM]
O=[N+]([O-])c1cccc(CNc2ccc3c(c2)CCC3)c1 | 22µM* | -14% | 40 | -2% | x | 5%
CCOC(=O)N1CCN(CC(O)COc2ccccc2C(C)C)CC1 (centres undefined) | -2% | -7% | 56 | 3% | 10 | 4%[0.0737 µM]
Cc1cc(C)c(C#N)c(SCc2ccccc2[N+](=O)[O-])n1 | 18µM* | -19% | 25 | 1% | x | -8%
O=C(c1ccc2c(c1)OCO2)N1CCCc2ccccc21 | u | x | 27 | x | 7 | u
CCn1c(=O)c(C(=O)NC(C)C)c(O)c2ccccc21 | 13µM* | -17% | -10 | -2% | -9 | -22%
Cc1cc2ncc(-c3ccc(Cl)cc3)c(N)n2n1 | 5% | u | -108* | -3% | 11 | -14%
SMILES | ALDH1A1 block | HPGD inh | PNC assembly inh | Luc counter | IMPase cell inh | LMNA splice mod
CCOc1ccc(CCNC(=O)c2cnc3c(-c4ccc(F)cc4)c(C)nn3c2C)cc1OCC | x | x | x | x | x | 24%[46 µM]
CCOc1ccc(NC(=O)c2ccc3nc(C(C)C)oc3c2)cc1 | x | x | x | x | x | -6%[46 µM]
COc1cc(SC)ccc1C(=O)N1CCCCCC1 | 6% | 3.2µM* | -17 | 0% | 3 | u
COc1ccc(OC)c(CCNc2ncnc3onc(C)c23)c1 | x | x | x | x | x | -2%[46 µM]
N#Cc1c(C(F)(F)F)cc(-c2cccs2)nc1SCc1ccccc1F | x | x | x | x | 3 | x
CCN(CC)CCCC(C)Nc1nc(C)cc(Nc2ccc3nc(C)cc(N)c3c2)n1 (centres undefined) | -10% | -8% | x | 0% | x | x
Cc1ccc(/C(O)=C2/C(=O)C(=O)OC2c2ccc(Cl)cc2)cc1 (centres undefined) | u | -7% | 18 | -3% | -24 | -3%
CC1=C(C(=O)Nc2ccc(C)cc2C)C(c2sccc2C)n2ncnc2N1 (centres undefined) | x | x | x | x | x | -2%[46 µM]
COC(=O)C1=C(C(=O)OC)[C@@H]2Nc3ccccc3[C@@]23C[C@@H](C(=O)OC)N(S(=O)(=O)c2ccc(OC)cc2)C3=N1 | -5%[13.5 µM] | -5% | x | -6%[7.66 µM] | x | 19%[9.22 µM]
COc1ccc(C(=O)C(CN2CCCC2)c2ccccc2)cc1 (centres undefined) | 25µM* | -8% | -16 | -2% | 18 | u
Cc1nn(C)cc1S(=O)(=O)N1CCN(Cc2cccc(Cl)c2)CC1 | 22µM* | x | x | -8% | x | 19%[46 µM]
CC(C)(c1cc(Br)c(OCC(Br)CBr)c(Br)c1)c1cc(Br)c(OCC(Br)CBr)c(Br)c1 (centres undefined) | u | -5% | x | x | x | x
CCCOn1c(OCC(C)C)nc2ccccc2c1=O | 22µM* | -15% | 24 | -1% | -3 | 16%
COc1cc(/C=N/NC(=S)N/N=C/c2cc(OC)c(OC)c(OC)c2)cc(OC)c1OC | -4% | u | -109* | -7% | x | -14%
CC1CCc2c(sc(NC(=O)CCCOc3ccc(C(C)(C)C)cc3)c2C(N)=O)C1 (centres undefined) | x | x | x | x | 2 | x
C[C@@H](C(=O)NCCc1c[nH]c2ccccc12)[C@H]1C[C@]1(C)[C@H](NC(=O)OCc1ccccc1)c1ccccc1 | 10µM* | -19% | 29 | 0% | x | u
Cc1c(CC(C)(C)C(=O)O)n(Cc2ccc(Cl)cc2)c2ccc(F)cc12 | -3% | u | x | 0% | -11 | x
CCC/C=C(\CCC)C(NS(=O)(=O)c1ccccc1)c1ccc(C(F)(F)F)cc1 (centres undefined) | -2% | -16% | x | -6% | x | x
CC(C)(C)C(=O)NC(=S)Nc1cc(C(F)(F)F)ccc1N1CCOCC1 | 19µM* | -7% | 16 | -1% | -3 | 11%
COCc1cc(C)nc(SCC(=O)N2CCC(C)CC2)c1C#N | 7.9µM* | -16% | 2 | -1% | 3 | 0%
Clc1ncc(CN2CCN(c3ccccc3)CC2)s1 | -1% | x | x | 1% | x | u
COc1ccc(CC(=O)Nc2sc3c(c2C(=O)Nc2cccc(Cl)c2)CCCCC3)cc1 | x | x | x | x | -7 | x
COc1ccccc1C(=O)Nc1nnc2n1CCS2 | x | x | x | x | x | 2%[46 µM]
CCNc1ccc(Br)cc(C(=O)/C=C/c2ccc(Cl)cc2Cl)c1=O | u | 22µM* | -100* | -4% | -2 | u
Cc1cc(/C=C2\NC(=O)NC2=O)c(C)n1-c1ccc(N2CCOCC2)cc1 | 25µM* | x | x | x | x | x
